Results reported in PubChem BioAssay (NCI).
The panel holds about 79,000 compounds, 15% with a hit somewhere; the sample as a whole holds those more often. A number with no mark means an inactive call. Calls of active or inactive are those of the source. Rule as the data show it: active = growth inhibition above about 70%; inactive = the rest.

How the values were obtained:
[1] = NCI Yeast Anticancer Drug Screen. Data for the rad50 strain (AID 155);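 also: 0% = growth of vehicle-only cultures of the same strain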; conditions: S. cerevisiae rad50 strain growth inhibition; at 50.0 µM; hits give high values
Outline: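 DNA repair mutant yeast, compound exposure, growth read-out; inhibition is taken relative to vehicle.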

[2] = NCI Yeast Anticancer Drug Screen. Data for the mec2-1 strain (AID 157); conditions: S. cerevisiae mec2-1 strain, at 50.0 µM, hits give high values
Outline: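 Yeast mec2-1 mutant treated with compound. Readout: growth inhibition vs vehicle controls.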

[3] = NCI Yeast Anticancer Drug Screen. Data for the sgs1 mgt1 strain (AID 161);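 also: 0% = growth of cultures given vehicle only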; conditions: S. cerevisiae sgs1 mgt1 strain, at 50.0 µM, hits give high values
Outline: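 Read-out: growth inhibition vs vehicle controls. Cells: mutant yeast strain deficient in DNA damage repair.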

[4] = NCI Yeast Anticancer Drug Screen. Data for the cln2 rad14 strain (AID 165);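 also: 0% = growth equal to vehicle treated cultures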; conditions: S. cerevisiae cln2 rad14 strain, at 50.0 µM, hits give high values
Outline: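 cln2 rad14 yeast strain; compound exposure; growth inhibition read vs vehicle controls.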

[5] = NCI Yeast Anticancer Drug Screen. Data for the bub3 strain (AID 167); conditions: S. cerevisiae bub3 mutant strain, at 50.0 µM, hits give high values
Outline: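 In this screen, a yeast mutant lacking normal mitotic checkpoint function is challenged with compound. Relative growth versus vehicle gives the inhibition value.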

[6] = NCI Yeast Anticancer Drug Screen. Data for the mlh1 rad18 strain (AID 175); conditions: S. cerevisiae mlh1 rad18 strain growth inhibition; at 50.0 µM; hits give high values
Outline: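 Yeast w/ defined DNA-repair lesions; compound exposure; growth vs vehicle controls → % inhibition.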

Structure (SMILES) | growth inhibition [1] | growth inhibition [2] | growth inhibition [3] | growth inhibition [4] | growth inhibition [5] | growth inhibition [6]
CCOCCN1CCN(CCOCC)CC1 | -11.9% | -9.75% | -9.65% | -18.4% | 27.6% | 14%
C=CCc1cc(OC)ccc1O | 22.3% | 36.8% | 30.8% | -3% | 22.3% | 19.6%
O=C(/C=C/c1ccccc1)NC(=S)Nc1cc(Cl)ccc1O | 2.55% | 7.8% | 6.25% | 5.5% | 12.7% | 6.85%
NC(=O)c1ccc(NCC2=CC(=O)C=CC2=O)cc1 | -9.85% | 3.25% | -5.05% | -2.6% | -17.9% | 16.8%
O=C1CCCC(C(Sc2ccccc2)(Sc2ccccc2)Sc2ccccc2)C1 (configuration not stated) | 62.2% | 5.1% | 65.2% | 37.6% | 21.9% | 81.3% (active)
Cc1cc([N+](=O)[O-])c(C)c(Br)c1C | -8.45% | -20.2% | -37.7% | 4.65% | -38.5% | -0.85%
Cc1ccc2nc(CC(=O)c3ccc(F)cc3)c(=O)[nH]c2c1 | 1.85% | 18.8% | 16.1% | 27.8% | 18.1% | 34.9%
COCCCNC1=C(C#N)C(=O)NC(c2cccc([N+](=O)[O-])c2)S1 (configuration not stated) | -9.7% | -27.4% | 1.75% | 7.85% | -9.8% | -32.7%
N#CCCN(CCC#N)c1ccc(/C=C2\N=C(CN3C(=O)c4ccccc4C3=O)OC2=O)cc1 | -20.1% | 4.25% | 7.05% | 11.3% | 0.05% | 7.55%
Nc1ccc(OCC(O)N2C(=O)c3ccccc3C2=O)cc1 (configuration not stated) | -46.2% | -39.5% | -32.9% | 14.4% | 29.9% | -17.9%
CCOP(=O)(OCC)C1OCC(O)C(C2OC(P(=O)(OCC)OCC)OCC2O)O1 (configuration not stated) | 7.95% | 4.4% | 2.45% | 0.85% | -1.55% | 7.25%
CCC(C)OC(=O)CC(c1ccccc1)N1CCCCC1 (configuration not stated) | 7.5% | -10.4% | 3% | -26.4% | -0.65% | -4.5%
COc1ccc(OC)c(NC(=O)NN(C)C)c1 | -31.4% | -38.8% | -2.25% | 7.95% | -21.1% | -21.6%
Cc1ccc(S(=O)(=O)ON/N=c2\ccn(C)c3ccccc23)cc1 | 38.1% | 12.6% | 19.1% | -4.85% | 8.05% | 16.6%
Cc1c(C)c2cc3c(=O)c(CCl)coc3c(C)c2oc1=O | 22.4% | 1.15% | 16% | 15.6% | -7.15% | -5.95%
Oc1ccc2cc(O)ccc2c1 | -5.45% | -25.6% | -1.7% | -7.8% | -20.4% | -5.85%
N#C/C(=C/n1c(=S)[nH]c2ccc([N+](=O)[O-])cc21)C(N)=O | -53.3% | -41% | -50.4% | 2.15% | -24% | -70.9%
CC(C)=NNS(=O)(=O)c1ccc(C)cc1 | -7.7% | 14.6% | 2.65% | 7.2% | -14.2% | -7.55%
O=C(OCCOc1ccc(Cl)cc1Cl)c1ccccc1O | -2.4% | -17.4% | -1.85% | -12.8% | 11.6% | 0.3%
O=C(O)c1cc(Cl)ccc1-c1ccc(Cl)cc1C(=O)Nc1ccc2c(c1)Cc1ccccc1-2 | 91.3% (active) | 89.7% (active) | 94.6% (active) | 87.8% (active) | 85.3% (active) | 94.9% (active)
N#Cc1nc(NC(=O)c2ccccc2)sc1N | -5.7% | -29.9% | -27.6% | 11.2% | 4.2% | -10.2%

Structure (SMILES) | growth inhibition [1] | growth inhibition [2] | growth inhibition [3] | growth inhibition [4] | growth inhibition [5] | growth inhibition [6]
OCC1OC(n2c(SCc3ccccc3)nc3ccccc32)C(O)C1O (configuration not stated) | -3.5% | 1.45% | -9.1% | -11.9% | 6.4% | 0.1%
CCc1ccc(C(O)C(=O)O)cc1 (configuration not stated) | 4.6% | 7.95% | -1.6% | 3.85% | -2.7% | -3.75%
O=C1CC[C@@H](S(=O)(=O)c2ccccc2)[C@H](/C=C/c2ccccc2)O1 | -5.5% | 25.2% | 37.6% | 26.1% | -7.4% | -15.9%
Nc1nc(Cc2ccccc2)cc(-c2cc(Cc3ccccc3)nc(N)n2)n1 | 2.7% | 4.7% | 5.2% | 1.8% | -6.3% | 1.7%
COc1ccc(-c2nc(SCC(=O)O)n(-c3ccccn3)c2-c2ccc(OC)cc2)cc1 | 70.7% (active) | 66.5% | 82.3% (active) | 83.7% (active) | 42.9% | 77.7% (active)
CS(=O)(=O)C(CCC(=O)C(c1ccccc1)c1ccccc1)C(=O)c1ccccc1 (configuration not stated) | -7.7% | -11% | -20.5% | -39.5% | -1.55% | -29.2%
CCCCN(CCOc1ccnc(=O)[nH]1)CC(C)C | 6% | 13.2% | -3.2% | -35.5% | 11.3% | -7.7%
CC(C)(CCC(=O)O)C(=O)O | -4.15% | -34.1% | -30.5% | 4.95% | -32.9% | -2.9%
CCN1/C(=C/C=C/C=C/c2oc3ccccc3[n+]2CC)Oc2ccccc21 | 34% | 5.6% | 10.1% | 36.8% | 0.2% | 17.2%
O=C(CC(C(=O)c1ccc(F)cc1)c1ccsc1)c1cccs1 (configuration not stated) | 13.8% | 2.3% | 26.8% | 16.5% | 8.5% | 3%
Cc1cccc(C(=O)OCc2ccccc2CN2CCCCC2)c1 | -5.15% | -9.75% | -12.9% | -21.6% | 2.85% | -3.6%
C/C=C/C#CC#C/C=C/C=C/CC | 10.1% | 0.7% | -1.35% | 8.6% | 16.6% | -2.05%
CC1=NN2C(=O)CSC2=NC(C)(C)C1 | -5.35% | -12.8% | 7.45% | 25.9% | -5.75% | -9.95%
CCCCCCCCCC(=O)N/N=C/c1c[nH]c2ccccc12 | 0.95% | 28.4% | 20.7% | -8.75% | 29.1% | 21.9%
Cc1cc(C)nc(NS(=O)(=O)c2ccc(NC(=O)C(Cl)(Cl)Cl)cc2)n1 | -34% | -24.6% | -35.4% | -13% | -42% | -39.8%
Oc1c(Br)cc(Br)cc1/C=N/N=C/c1cc(Br)cc(Br)c1O | -6.7% | -20% | -15.9% | 0.2% | -8.5% | 7.5%
NC(N)=NCCCCC(=O)Nc1ccc(S(N)(=O)=O)cc1 | 6.15% | -0.65% | -13.2% | -6.15% | -3.75% | -19.2%
Cc1ccc(NC(=O)CC2SC(=Nc3cccc(Cl)c3C)NC2=O)cc1 (configuration not stated) | 30.9% | 27.9% | 41.5% | 28.7% | 26.1% | 11%
Cc1ccccc1SCC(N)=O | 6.55% | 9.1% | -0.85% | -12.1% | 5.35% | -0.7%
O=C1CSC(c2ccc(Br)cc2)N1c1nncs1 (configuration not stated) | -2.75% | 19.6% | 18.2% | -9.95% | 6.6% | 23.3%
CC(C)CCCC(C)C1CCC2C3CCC4=CC(=O)C=CC4(C)C3CCC12C (configuration not stated) | 45.1% | 35.2% | 47.6% | 19.1% | 0.85% | 41%
